FMDV antiviral = High Throughput Screening for Foot and Mouth Disease Virus Antivirals. FMDV antiviral cell-based qHTS. Potency, µM (titrated, usually from 57.9 µM), most hits filed as inhibitors. 410,000 compounds, 1.2% hits; calls by dose curve; tested in HEK293T cells; further: read-out not given here; nearly all actives have a fitted effect of over 45% in size
HCMV inh = qHTS Assay for inhibitors of the human cytomegalovirus (HCMV); HFF cells, HCMV-luciferase reporter, 72 h; hits give low values; activity change, negative = inhibition, % at 57.5 µM; 410,000 compounds, 4.5% hits; in the data active means activity change below about -60%; inconclusive means no clear call, values can overlap the other calls; inactive means above about -39%
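Screen run at 2 compound doses on HFFs infected with reporter HCMV, MOI 1 PFU/cell. Luciferase activity from cell lysates at 72 h post infection gave inhibition relative to buffer-only and Salinomycin wells.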
MARV entry inh = qHTS for inhibitors of binding or entry into cells for Marburg Virus; 300,000 compounds, 1.8% hits; Marburg virus pseudotyped entry inhibition, cell reporter; Potency, µM (doses to about 37.8 µM), hits mostly inhibitors; calls by dose curve; tested in HEK293 cells
LASV entry inh = qHTS for Inhibitors of binding or entry into cells for Lassa Virus | Lassa virus pseudotype entry inhibition, cell reporter | Potency, µM (series often up to 37.9 µM), hits mostly inhibitors | 300,000 compounds, 1.2% hits | AID 540256, 2011; calls by dose curve; tested in HEK293 cells; further: nearly all actives have a fitted effect of over 50% in size
Of the large screens only hits and unclear results are named; the others gave an inactive call; ! = a repeat was not active. Shown are actives, neighbours in structure and some others; about 6.2% of the full set was active somewhere.

O=C(c1cc(-c2ccc3c(c2)OCO3)on1)N1CCCCC1	MARV entry inh inconclusive, LASV entry inh 2.8µM
Cc1ccc2c(c1)c(=O)c1ccccc1n2CCCC(=O)Nc1ccc(Cl)cc1C	none (no result: MARV entry inh)
Cc1cc(Br)ccc1NC(=O)CN(C)C(=O)C1CCN(C(=O)c2ccc(F)cc2)CC1	none
CCOC(=O)[C@]12Cc3cc(C)ccc3[C@H]1N(C)C(=O)c1cc(OC)ccc12	FMDV antiviral 39.8µM, HCMV inh -109.2 (no result: MARV entry inh, LASV entry inh)
CN(C)CCCNc1nc2sc3c(c2c(=O)n1CCc1ccccc1)CCCCC3	HCMV inh inconclusive, MARV entry inh 7.1µM, LASV entry inh inconclusive
COc1ccc(-c2cc(-c3ccc(O)cc3)nc(N)c2C#N)cc1OC	MARV entry inh 4.5µM, LASV entry inh inconclusive
N#CCN=C(c1ccccc1)c1ccccc1	none (no result: MARV entry inh, LASV entry inh)
COc1ccccc1-c1cc(C(F)(F)F)nc(S(=O)(=O)CCCC(=O)N2CCOCC2)n1	FMDV antiviral 22.4µM, HCMV inh -104.4, MARV entry inh 11.2µM!, LASV entry inh 12.6µM
CCN(CC(=O)Nc1ccccc1C(F)(F)F)C(=O)c1ccccc1Cc1ccccc1	MARV entry inh inconclusive, LASV entry inh 11µM
O=C(O)CCn1cc(C=C2C(=O)NC(=O)NC2=O)c(-c2ccc(Br)cc2)n1	MARV entry inh inconclusive
O=C(NCCCl)Nc1cccc(Br)c1	none
O=C(COC(=O)C1=COCCO1)NCc1ccc(Cl)cc1Cl	HCMV inh -61 (no result: MARV entry inh, LASV entry inh)
Cc1oncc1C(=O)Nc1ccc(C(F)(F)F)cc1	HCMV inh -69, MARV entry inh 7.1µM, LASV entry inh inconclusive
CC(=O)Nc1cccc(NC(=O)C2C3C=CC(C3)C2C(=O)O)c1 (stereo not given)	none (no result: MARV entry inh, LASV entry inh)
CC(C)c1cc(C(=O)N2CCCC(CCC(=O)N3CCN(c4ccccn4)CC3)C2)no1 (stereo not given)	FMDV antiviral inconclusive, HCMV inh -61.7
O=C(c1cc2cc(F)ccc2[nH]1)N(Cc1cccnc1)CC1CCCN(C2CCCCC2)C1 (stereo not given)	none (no result: MARV entry inh, LASV entry inh)
Cc1ccc2nc(-c3ccncc3)c(NC3CCCC3)n2c1	HCMV inh -65 (no result: MARV entry inh, LASV entry inh)
Cc1ccc(C)c(N2CCN(CCCNC(=O)c3cnn(-c4cccc(Cl)c4)c3C3CCN(C(=O)OC(C)(C)C)CC3)CC2)c1	LASV entry inh 13µM (no result: MARV entry inh)
O=C(NCC(c1ccco1)N1CCCCC1)c1ccc(COc2ccc(Cl)cc2)cc1 (stereo not given)	MARV entry inh inconclusive, LASV entry inh 10µM
Cc1ccc(NS(=O)(=O)c2cc(C(=O)NCCSc3ccc(C)cc3)ccc2C)cc1	HCMV inh -98, MARV entry inh inconclusive, LASV entry inh inconclusive (no result: FMDV antiviral)
COc1ccc(NC(=O)c2c(C)oc3ccc(O)c(CN4CCCCCC4)c23)cc1Cl	HCMV inh -94, MARV entry inh 4.5µM, LASV entry inh inconclusive
COc1ccc(OC)c(CCNC(=O)C(C)n2nc(C)c3c(C)n(-c4ccccc4)nc3c2=O)c1 (stereo not given)	MARV entry inh inconclusive
C=CCn1c(SCC(=O)O)nc2sc(CC)cc2c1=O	none
CN=c1scc(C)n1/N=C/c1ccc(O)cc1	MARV entry inh inconclusive, LASV entry inh inconclusive
O=C(CCN1CCN(c2ccccc2)CC1)NNC(=O)c1cccc2ccccc12	none
O=C(Cn1c(SCC(=O)Nc2ccc(F)cc2)nc2ccccc21)NCc1ccc(Cl)cc1	HCMV inh -74, LASV entry inh inconclusive (no result: MARV entry inh)
CCOC(=O)COc1ccc(Br)cc1/C=C\c1[nH]c(=O)[nH]c(=O)c1[N+](=O)[O-]	FMDV antiviral 35.5µM
CN[C@H]1CCc2cc(OC)c(OC)c(OC)c2-c2ccc(OC)c(=O)cc21	HCMV inh -95.0 (no result: MARV entry inh, LASV entry inh)
CCc1ccc(/C=C(/C#N)C(N)=S)cc1	MARV entry inh inconclusive
Cc1ccc(N(CC(=O)NCCSc2ccccc2)S(=O)(=O)c2ccc(F)cc2)cc1	FMDV antiviral inconclusive, HCMV inh -65 (no result: MARV entry inh)
Cc1ccc(NS(=O)(=O)c2cccc(C(=O)NC3CCN(Cc4ccccc4)CC3)c2)c(C)c1	FMDV antiviral inconclusive (no result: MARV entry inh, LASV entry inh)
COc1ccc(CCN2CCCC(CN(C)Cc3cc(OC)c(OC)c(OC)c3)C2)cc1 (stereo not given)	MARV entry inh inconclusive, LASV entry inh inconclusive
COc1ccccc1NC(=O)CSc1nc2c(oc3ccccc32)c(=O)n1C	HCMV inh inconclusive (no result: MARV entry inh, LASV entry inh)
CCC12C(=O)C(CC)(C(c3ccccc3)=C1c1ccccc1)[C@@H]1C(=O)N(c3ccccc3)C(=O)C12 (stereo not given in full)	HCMV inh -60.6, MARV entry inh inconclusive
Cc1cc(-c2csc(NC(=O)c3ccc(S(=O)(=O)N(C)C)cc3)n2)c(C)n1-c1ccccc1	FMDV antiviral 32µM, MARV entry inh 1.3µM, LASV entry inh inconclusive
CCOc1cc(-c2sc(Nc3ccc(CC)cc3)n[n+]2-c2ccccc2)ccc1OC	none (no result: MARV entry inh, LASV entry inh)
COC(=O)[C@]1(Cc2ccccc2)N[C@H](CN(C)C(=O)Nc2ccc(OC)cc2)[C@@H]2C(=O)N(Cc3ccccc3)C(=O)[C@@H]21	none (no result: MARV entry inh, LASV entry inh)
C/C(CC(=O)Nc1ccc(Cl)c(C(F)(F)F)c1)=N\NC(=O)c1ccccc1O	FMDV antiviral inconclusive, HCMV inh -80.4, MARV entry inh 18.4µM, LASV entry inh inconclusive
COc1ccc(/C(N)=N/OC(=O)c2ccco2)cc1	MARV entry inh inconclusive, LASV entry inh 7.08µM
CCC(=O)NC(c1ccco1)c1cc(Cl)c2cccnc2c1OC (stereo not given)	none (no result: MARV entry inh, LASV entry inh)
O=C1Nc2ccccc2C(O)(C(=O)NCc2ccco2)N1c1ccccc1 (stereo not given)	none
Nc1ccc(/C=C/c2ccc3ncccc3c2)cc1	none (no result: MARV entry inh, LASV entry inh)
COC(=O)c1c(NC(=O)C(Cl)Cl)sc2c1C(C(=O)OC)CC2 (stereo not given)	FMDV antiviral inconclusive, HCMV inh -62 (no result: MARV entry inh, LASV entry inh)
CCCCNC(=O)CCn1nc(-c2ccccc2)c2ccccc2c1=O	none (no result: HCMV inh, MARV entry inh, LASV entry inh)
O=C(c1ccco1)N1CCC(c2nc3c(nnn3Cc3c(Cl)cccc3Cl)c(=O)[nH]2)CC1	none
Cc1ccc(Sc2ncccc2COC(=O)Nc2ccccc2)cc1	LASV entry inh 15.8µM
CCOC(=O)c1ccc(NC(=O)CSc2nc3cccnc3n2C)cc1	FMDV antiviral 16µM, MARV entry inh inconclusive
CN(C)CCNC(=O)c1cccc2nc3cccc(F)c3nc12	HCMV inh -99, MARV entry inh inconclusive
N/C(Cc1ccc([N+](=O)[O-])cc1)=N\OC(=O)c1ccc([N+](=O)[O-])cc1	none
CC(Sc1ncc(C#N)c(N)n1)C(=O)Nc1ccccc1 (stereo not given)	none
COc1ccccc1CCN=C(N)NS(=O)(=O)c1ccccc1F	MARV entry inh inconclusive
CC(=O)Nc1ccc(OCC(O)Cn2c3ccccc3c3ccccc32)c(C)c1 (stereo not given)	FMDV antiviral 22µM, HCMV inh -61, LASV entry inh inconclusive
CC(C)C[C@@H]1NC(=O)[C@H](CCCN)NC(=O)[C@H](C(C)C)NC(=O)[C@@H]2CCCN2C(=O)[C@@H](Cc2ccccc2)NC(=O)[C@H](CC(C)C)NC(=O)[C@H](CCCN)NC(=O)[C@H](C(C)C)NC(=O)[C@@H]2CCCN2C(=O)[C@@H](Cc2ccccc2)NC1=O	FMDV antiviral 6.31µM (no result: HCMV inh, MARV entry inh, LASV entry inh)

Screening data: PubChem, National Center for Advancing Translational Sciences (NCATS)
